Screening results deposited in PubChem by The Scripps Research Institute Molecular Screening Center.
MsrA act – activates bovine MsrA enzyme. AID 602163. 360,000 tested, 0.3% active. purified bovine MsrA, absorbance read-out. activation, % at 10.6 µM; in the data active means activation above about 7.5%;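 further: 0% = vehicle and 100% = reference activator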
MsrA inh – inhibits bovine methionine sulfoxide reductase A; purified bovine MsrA, absorbance read-out; inhibition, % at 15.5 µM; 360,000 tested, 0.75% active; AID 651718; in the data active means inhibition above about 4.5%;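 further: 0% = vehicle wells with enzyme and 100% = reference inhibitor wells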
PLC-beta3 inh – inhibitors of human phospholipase C beta3. Q01970. Purified PLC-beta3, fluorogenic substrate, fluorescence. inhibition, % at 12.2 µM. 370,000 tested, 0.18% active. AID 720704; in the data active means inhibition above about 11%;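 further: 0% = median of compound wells on plate and 100% = full blocker control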
PLCg1 inh – inhibitors of human phospholipase C gamma1; purified PLC-gamma1, fluorogenic substrate, fluorescence; 370,000 tested, 0.84% active; inhibition, % at 12.2 µM; P19174; AID 720700
PLCgamma1 ctr – counter-screen for PLC-beta3 inhibitors: inhibitors of human PLC-gamma1 | purified PLC-gamma1, fluorogenic substrate, fluorescence | 3,300 tested, 3.1% active | inhibition, % at 12.3 µM | AID 743258 | shares compounds with PLCg1 inh
PLCb3 confirm – confirmation of human PLC-beta3 inhibitors | purified PLC-beta3, fluorogenic substrate fluorescence | shares compounds with PLCg1 inh | 3,300 tested, 1% active | inhibition, % at 12.3 µM; in the data active means inhibition above about 11%
Numbers without * were called inactive; . = no result given. An excerpt weighted towards active compounds, which were near 1.9% of everything screened. Unless noted, no stated cut-off is given here; in the data, active means inhibition above about 9.5%; inactive means the rest.

SMILES | MsrA act | MsrA inh | PLC-beta3 inh | PLCg1 inh | PLCgamma1 ctr | PLCb3 confirm
C=CC[C@@H](CC(=O)N[C@@H](CO)Cc1ccccc1)C(=O)N[C@H](COC(=O)[C@H](CC=C)CC(=O)OC(C)(C)C)Cc1c[nH]c2ccccc12 | 1 | -1 | 3 | 6 | . | .
Cc1cc(F)cc(-c2cc(C(=O)NCc3cccc(Cl)c3)[nH]n2)c1 | 1 | 0 | 2 | 10* | -5 | -6
O=C(CC1S/C(=N\S(=O)(=O)c2ccccc2)N(c2ccccc2)C1=O)Nc1ccc(F)cc1 (stereo unspecified) | -7 | 1 | 1 | 1 | . | .
C(=NOCc1ccccc1)c1ccccn1 | -3 | 1 | 13* | 1 | -1 | -3
COP(=O)(O)[C@@H](CC(C)C)NC(=O)OCc1ccccc1 | . | . | -1 | 0 | . | .
C=CCNc1cccc2c1S(=O)(=O)N[C@H](Cc1ccccc1)CO2 | . | 0 | 1 | 0 | . | .
Cc1ccc(C(=O)NCCCN2CCOCC2)cc1S(=O)(=O)N1CCOCC1 | -4 | 1 | -1 | 10* | -7 | -2
CC(=O)c1ccccc1Oc1cc(NN2CCCCC2)c([N+](=O)[O-])cc1[N+](=O)[O-] | -2 | 2 | 2 | -1 | . | .
O=C(CCNC(=O)c1ccccc1Cl)Nc1ccc2c(c1)OCO2 | -4 | 1 | 10 | 11* | -2 | -1
COc1ccccc1COCC(O)CN1CCN(S(=O)(=O)c2cccc(F)c2)CC1 (stereo unspecified) | -2 | 1 | 0 | 15* | -2 | 2
COc1ccc(CCC(=O)N2c3ccccc3N=C(c3ccc(C(F)(F)F)cc3)C2C(=O)NC(C)C)cc1 (stereo unspecified) | . | 0 | -75 | -44 | . | .
CN(C)S(=O)(=O)c1cccc(C(=O)N/N=C\c2ccc(-c3ccccn3)cc2)c1 | . | . | -6 | -2 | . | .
CCn1c(=S)sc2c(=O)n(CC(=O)Nc3cccc(Cl)c3)c(C)nc21 | -2 | 1 | -1 | 10* | 9 | 11*
O=C(c1cccs1)N1CCN(C(=O)c2cn(-c3ccccc3)nc2-c2ccccc2)CC1 | -1 | -1 | 12* | 1 | -4 | -1
CC(=O)N1CCN(c2ccc(N3CCN(C(C)=O)[C@H](C)C3)c(C)c2)[C@H](C)C1 | . | 1 | 3 | 4 | . | .
COc1cc(/C=C2/C(=N)N3OC(C)=CC3=NC2=O)ccc1OC(=O)c1ccco1 | -3 | 0 | -6 | -2 | . | .
CCC(=O)N/N=C/c1ccc(-c2ccc([N+](=O)[O-])cc2)o1 | -10 | 2 | -114 | -101 | . | .
CCN1CCN(C(=O)CS(=O)(=O)Cc2nc(-c3cccc(OC)c3)oc2C)CC1 | -4 | -1 | -9 | 3 | . | .
Cc1[nH]c2ccccc2c1/C=N/NC(=O)CNC(=O)c1ccccc1 | -4 | 4 | -8 | -1 | . | .
COC(=O)[C@@]12CCCCC3=C1N(CCC3)C(=O)[C@H]2CC(=O)NCC1CCCCC1 | . | . | 2 | 2 | . | .
COCCN1C(=O)[C@H]2C[C@@]13O[C@H](c1ccc(C(F)(F)F)cc1)N=C3C[C@H](c1ccccc1)[C@H]2C | . | -1 | 4 | -2 | . | .
CCOCCCNC(=O)/C(C#N)=C/c1cc(OC)c(O)c([N+](=O)[O-])c1 | -4 | 3 | 8 | 13* | -2 | -1
COc1ccc(N2C(=O)c3[nH]nc(-c4ccccc4)c3C2c2cccc(C(F)(F)F)c2)cc1 (stereo unspecified) | . | 1 | -6 | -2 | . | .
Cc1cccc(NC(=O)C2C3C=CC(O3)C2C(=O)O)c1C (stereo unspecified) | -2 | 0 | -6 | -2 | . | .
CCC(CC)c1nnc(NC(=O)c2cc(C(=O)OC)cc([N+](=O)[O-])c2)s1 | -9 | 2 | 0 | 12* | -4 | -2
SMILES | MsrA act | MsrA inh | PLC-beta3 inh | PLCg1 inh | PLCgamma1 ctr | PLCb3 confirm
CCCCn1c(CCNC(=O)c2ccco2)nc2ccccc21 | -5 | -1 | -3 | 3 | . | .
CCCc1[nH]n(-c2nc3ccccc3s2)c(=O)c1C=NCCCOC | -1 | 2 | -2 | 11* | -5 | -2
O=C1OCC2=C1C(c1ccccc1)CC(=O)N2c1ccc(F)cc1 (stereo unspecified) | -4 | 0 | 2 | 11* | 0 | 2
O=C(c1cccc(S(=O)(=O)N2CCCCC2)c1)N1CCc2ccccc21 | -1 | 2 | 8 | 15* | -4 | -2
O=c1c2ccccc2sn1-c1ccccc1F | 6 | 0 | -1 | 0 | . | .
CCC1C(=O)N(C)CCc2ccccc21 (stereo unspecified) | -11 | 1 | 4 | 12* | 5 | -2
